Assay results reported in PubChem BioAssay (Tox21).
Records with an inconclusive call do not appear. Calls of active or inactive are those of the source. Unless noted, calls come from the whole dose curve; as a rule, active = well fitted curve in the direction sought with a large enough effect in the repeat runs; inconclusive = weak or mixed curves; inactive = no such curve, though single readings can be large; an effect the other way counts as inactive or inconclusive.

Legend:
[1] = qHTS assay to identify small molecule agonists of the RXR signaling pathway - cell viability counter screen (AID 1159529); details: RXR-alpha-bla HEK293T viability, CellTiter-Glo, 16 h; series mostly up to 76.8 µM;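 note: HEK 293T cells carrying an RXR-alpha UAS beta-lactamase reporter; % is set by controls: 0 for no effect and ±100 for the full control effect; nearly all actives have a fitted effect of over 50% in size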
How it was run: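 Steps: seed RXR-alpha-UAS-bla HEK 293T cells in assay medium containing 2% charcoal-stripped FBS; incubate 5 hr; add compounds in DMSO; incubate 16 hr at 37 C; after the bla read, add CellTiter-Glo and read luminescence at 30 min.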

[2] = qHTS assay to identify small molecule antagonists of the retinoid acid receptor (RAR) signaling pathway - cell viability counter screen (AID 1159551); details: C3RL4 cells viability, ATP luminescence (CellTiter-Glo), 6 h; series mostly up to 92.4 µM; note: % is set by controls: 0 for no effect and ±100 for the full control effect; nearly all actives have a fitted effect of over 35% in size
How it was run: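 Measured by luminescent ATP detection, viability reflects C3RL4 cells treated 6 h at 37 C with test chemicals in the presence of 1 uM (final) retinol.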

[3] = qHTS assay to identify small molecule antagonists of the retinoic acid receptor (RAR) signaling pathway (AID 1159552; note: nearly all actives have a fitted effect of over 50% in size; note: potency is the fitted concentration of half-maximal effect; for activity, negative = inhibition: % is set by controls: 0 for no effect and ±100 for the full control effect); details: C3RL4 RARE luciferase reporter, retinol-stimulated, 6 h; series mostly up to 92.4 µM
How it was run: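 Retinol at 1 uM final stimulated RARE-luciferase expression in C3RL4 cells exposed to test compounds for 6 hr at 37 C. Reduced luminescence, read 30 min after detection reagent, indicated pathway antagonism.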

[4] = qHTS assay to identify small molecule agonists of the retinoic acid receptor (RAR) signaling pathway (AID 1159553); details: C3RL4 RARE luciferase reporter, agonist, 6 h; series mostly up to 73.3 µM; note: potency is the fitted concentration of half-maximal effect
How it was run: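 6 hr compound exposure (DMSO vehicle) of overnight-plated C3RL4 RARE-luc cells at 37 C; luminescence quantified after 30 min RT with luciferase reagent.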

[5] = qHTS assay to identify small molecule antagonists of the estrogen related receptor (ERR) signaling pathway from Tox21 library - cell viability counter screen (AID 1224834); details: ERR reporter cells viability, CellTiter-Fluor, 17.5 h; series mostly up to 92.4 µM; note: % is set by controls: 0 for no effect and ±100 for the full control effect; nearly all actives have a fitted effect of over 30% in size
How it was run: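 Seeded ERR cells were rested 6 h at 37 C/5% CO2 before compounds, positive and negative controls or DMSO were added. Incubation continued for 17.5 h, and viability was then quantified by CellTiter-Fluor fluorescence.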

[6] = qHTS assay to identify small molecule antagonists of the estrogen related receptor (ERR) signaling pathway (AID 1224819; note: potency is the fitted concentration of half-maximal effect; nearly all actives have a fitted effect of over 50% in size); details: ERR reporter cell line, luciferase inhibition; series mostly up to 46.1 µM
How it was run: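 Compounds dissolved in DMSO were pin-transferred onto ERR cells that had been plated 6 h earlier, and cells were then incubated 18 h at 37 C; signal was luciferase luminescence via One-Glo.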

[7] = qHTS assay to identify small molecule agonists of the estrogen related receptor (ERR) signaling pathway (AID 1224820); details: ERR reporter cell line, luciferase agonist mode; series mostly up to 46.1 µM; note: % is set by controls: 0 for no effect and ±100 for the full control effect
How it was run: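 Following a 6 h settling period, 2,000 ERR cells per well receive DMSO-dissolved compounds by pin tool and incubate 18 h at 37 C; agonist activity is scored from One-Glo luminescence read 30 min post-addition.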

[8] = test system: estrogen-related receptor alpha (ERRalpha) with PGC-1alpha coactivator, human; assay: qHTS assay to identify small molecule antagonists of the estrogen related receptor signaling pathway with the pleiotropic PPARgamma coactivator (PGC) (AID 1224821; calls by dose curve; note: potency is the fitted concentration of half-maximal effect; nearly all actives have a fitted effect of over 50% in size); details: ERR/PGC reporter cell line, luciferase, antagonist mode; series mostly up to 46.1 µM
How it was run: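 Screening used NTP's PGC/ERR cells, dosed via pin tool with compound in DMSO alongside positive and negative controls. After 18 h at 37 C, One-Glo reagent sat 30 min at room temperature before luminescence detection.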

[9] = qHTS assay to identify small molecule agonists of the estrogen related receptor signaling pathway with the pleiotropic PPARgamma coactivator (PGC) (AID 1224823); details: ERR/PGC reporter cell line, luciferase agonist mode; series mostly up to 46.1 µM; note: % is set by controls: 0 for no effect and ±100 for the full control effect
How it was run: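 In this quantitative high-throughput screen, an 18 h, 37 C treatment of PGC/ERR cells with compounds in DMSO preceded a One-Glo luminescence read taken after 30 min at room temperature.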

CC(C)(C)C(=O)O
inactive: Potency [1] | Potency [2] | Potency [3] | Potency [4] | Potency [5]

Cc1ccnc2ccccc12
inactive: Potency [1] | Potency [2] | Potency [3] | Potency [5]

O=C(O)c1ccc(CO)o1
inactive: Potency [1] | Potency [2] | Potency [3] | Potency [4] | Potency [5]

[O]=[Bi]
inactive: activity change, negative = cytotoxicity [1] 0.795% [at 6.97 µM] | activity change, negative = cytotoxicity [2] -0.124% [at 8.39 µM] | activity, negative = inhibition [3] 92.1% [at 8.39 µM] | viability change, negative = cytotoxic [5] 0.391% [at 8.39 µM]

CCC(Cc1ccccc1)(C(=O)c1ccc(N2CCOCC2)cc1)N(C)C (stereo not drawn)
inactive: Potency [1] | Potency [2] | Potency [4]

CC1=CC(=O)CC(C)(C)C1(O)/C=C/C(C)=C\C(=O)O (stereo not drawn)
inactive: Potency [1] | Potency [2] | Potency [3] | Potency [4] | Potency [5]

Nc1c(I)cc(I)c(C(=O)N(CCC(=O)O)c2ccccc2)c1I
inactive: Potency [1] | Potency [2] | Potency [3] | Potency [4] | Potency [5]

CCN(Cc1cccc(S(=O)(=O)O)c1)c1ccc(C(=C2C=CC(=[N+](CC)Cc3cccc(S(=O)(=O)[O-])c3)C=C2)c2ccccc2)cc1
inactive: Potency [1] | Potency [2] | Potency [3] | Potency [4] | Potency [5]

CCCC1C(CC)=CC(CC)=CN1c1ccccc1 (stereo not drawn)
inactive: Potency [1] | Potency [2] | Potency [3] | Potency [5]

Nc1ccc(C(=O)OCCCOC(=O)c2ccc(N)cc2)cc1
inactive: Potency [1] | Potency [2] | Potency [3] | Potency [5]

CCCOC(=O)c1ccc(C(=O)OCCC)nc1
inactive: Potency [1] | Potency [2] | Potency [3] | Potency [5]
active: Potency [4] 68.6 µM

CCC(C)(C)C1CCC(O)CC1 (stereo not drawn)
inactive: Potency [1] | Potency [2] | Potency [3] | Potency [4] | Potency [5]

CC(=O)Oc1ccc(C(=C2CCCCC2)c2ccc(OC(C)=O)cc2)cc1
inactive: Potency [1] | Potency [2] | Potency [3] | Potency [5]

CC(=O)[C@H]1CC[C@H]2[C@@H]3C[C@H](C)C4=CC(=O)CC[C@]4(C)[C@H]3[C@@H](O)C[C@]12C
inactive: Potency [1] | Potency [2] | Potency [4]

CCOC(=O)[C@@H](C)Oc1ccc(Oc2nc3ccc(Cl)cc3o2)cc1
inactive: Potency [1] | Potency [2] | Potency [3] | Potency [5]

CC(=O)N(c1onc(C)c1C)S(=O)(=O)c1ccc(N)cc1
inactive: Potency [1] | Potency [2] | Potency [3] | Potency [4] | Potency [5]

COC(=O)c1cc(S(N)(=O)=O)ccc1OC
inactive: Potency [1] | Potency [2] | Potency [3] | Potency [4] | Potency [5]

CC1(C)C(=O)N(Br)C(=O)N1Cl
inactive: Potency [1] | Potency [2] | Potency [3] | Potency [4] | Potency [5]

CC(C)(CCl)c1ccccc1
inactive: Potency [1] | Potency [2] | Potency [3] | Potency [5]

c1cnc2c(n1)CCCC2
inactive: Potency [1] | Potency [2] | Potency [3] | Potency [4] | Potency [5]

CC(CCc1ccc2c(c1)OCO2)NN (stereo not drawn)
inactive: Potency [1] | Potency [2] | Potency [3] | Potency [5]

O=C(NCCCN1CCOCC1)c1ccc(Cl)cc1
inactive: Potency [1] | Potency [2] | Potency [3] | Potency [5]

CCC(C(=O)OCCN(CC)CC)c1ccccc1 (stereo not drawn)
inactive: Potency [1] | Potency [2] | Potency [3] | Potency [4] | Potency [5]

CCOC(=O)C(C)Oc1ccc(Oc2nc3ccc(Cl)cc3o2)cc1 (stereo not drawn)
inactive: Potency [1] | Potency [2] | Potency [3] | Potency [5]

COC(=O)c1cc(Cl)ccc1NS(=O)(=O)C(F)(F)F
inactive: Potency [1] | Potency [2] | Potency [3] | Potency [5]

c1ccc(COCc2ccccc2)cc1
inactive: Potency [1] | Potency [2] | Potency [3] | Potency [4] | Potency [5]

O=C(O)c1c(O)c(-c2ccccc2)nc2ccccc12
inactive: Potency [1] | Potency [2] | Potency [3] | Potency [5]

Nc1ccc(S(=O)(=O)O)cc1
inactive: Potency [1] | Potency [2] | Potency [3] | Potency [4] | Potency [5]

O=C(O)c1cccc(O)c1
inactive: Potency [1] | Potency [2] | Potency [3] | Potency [4] | Potency [5]

OC/C(Br)=C(\Br)CO
inactive: Potency [1] | Potency [2] | Potency [3] | Potency [4] | Potency [5]

CCCCCCCCSCCO
inactive: Potency [1] | Potency [2] | Potency [3] | Potency [4] | Potency [5]

CC(C)(C)C(=O)C(Oc1ccc(Cl)cc1)n1ccnc1 (stereo not drawn)
inactive: Potency [1] | Potency [2] | Potency [3] | Potency [5]

CCOC(=O)c1ccccc1OC
inactive: Potency [1] | Potency [2] | Potency [3] | Potency [4] | Potency [5]

COC(OC)(C(=O)c1ccccc1)c1ccccc1
inactive: Potency [1] | Potency [2] | Potency [3] | Potency [5]

C=CC(=C)CCCC(C)(C)OC(C)=O
inactive: Potency [1] | Potency [2] | Potency [3] | Potency [4] | Potency [5]

O=c1[nH]c2ccc(S(=O)CCN3CCC(Cc4ccc(F)cc4)CC3)cc2o1 (stereo not drawn)
inactive: Potency [1] | Potency [2] | Potency [3] | Potency [4] | Potency [5]

CC(=O)Oc1ccc2c(c1)CC[C@@H]1[C@@H]2CC[C@]2(C)[C@@H](O)CC[C@@H]12
inactive: Potency [1] | Potency [2] | Potency [4]

CC(C)OCC1CO1 (stereo not drawn)
inactive: Potency [1] | Potency [2] | Potency [3] | Potency [5]

NC(=O)Nc1ccc(Cl)c(Cl)c1
inactive: Potency [1] | Potency [2] | Potency [3] | Potency [4] | Potency [5]

CCCCCCCCCCCC(=O)[O][Sn]([CH2]CCC)([CH2]CCC)[O]C(=O)CCCCCCCCCCC
active: Potency [3] 29.8 µM
inactive: Potency [1] | Potency [2] | Potency [4] | Potency [5]

COCC(O)CO (stereo not drawn)
inactive: Potency [1] | Potency [2] | Potency [3] | Potency [4] | Potency [5]

COCCOC(=O)C1=C(C)NC(C)=C(C(=O)OC/C=C/c2ccccc2)C1c1cccc([N+](=O)[O-])c1 (stereo not drawn)
active: Potency [6] 11.9 µM | Potency [8] 17.4 µM
inactive: outcome [7] | Potency [9]
